Activity calls are given as the source filed them.

A short description of assay [1]: E. coli DRC41 culture turbidity changes, primary screen, E. coli filamentation inducer project, strain DRC41, OD650, 48 h (AID 1152).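 Note: E. coli MC1000 strain DRC41 lacking acrAB efflux pump and sulA.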 To be noted: E. coli DRC41 (acrAB sulA), higher = more signal, called active from +8 up or from −8 down.
Assay [2] in a line: small-molecule binders of probe aLefty1, primary screen, biochemical, small-molecule microarray, 635/667 nm fluorescence (AID 1153).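 Note: score merges spot fluorescence with signal-to-noise ratio from the scanned slide images.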 To be noted: higher = more signal.
The nature of assay [3]: PSAC antagonists in infected red cells, primary screen, cell-based, P. falciparum Indochina, OD700, 1 h (AID 1154). Conditions: P. falciparum Indochina infected RBC osmotic lysis, higher = more signal, called active from +8 up or from −8 down.
The nature of assay [4]: PSAC antagonists in infected red cells, primary screen, cell-based, P. falciparum Indochina, OD700, 2 h (AID 1155).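 Note: lysis reports solute entry through the parasite surface anion channel PSAC; channel blockers reduce lysis of infected cells.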 Conditions: P. falciparum Indochina infected erythrocytes, osmotic lysis OD700; higher = more signal, called active from +8 up or from −8 down.
Assay [5] in a line: osmotic lysis modulators in infected erythrocytes, primary screen, PSAC antagonist project, cell-based, P. falciparum Indochina, OD700, 3 h (AID 1156). To be noted: higher = more signal, called active from +8 up or from −8 down.
A short description of assay [6]: PSAC antagonists in infected red cells, primary screen, cell-based, P. falciparum Indochina, OD700, 18 h (AID 1157). To be noted: P. falciparum Indochina infected erythrocytes, osmotic lysis OD700, 18 h; higher = more signal, called active from +8 up or from −8 down.
Assay [7] in a line: modulators of S6 phosphorylation in cells, primary screen, cell-based, A549, cytoblot, luminescence, serum-stimulated (AID 1158).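 Note: serum-stimulated A549 lung adenocarcinoma cells; signal is phosphorylated S6 detected by cytoblot immunostaining with HRP secondary.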 Conditions: A549 phospho-S6 cytoblot, 5 h, higher = more signal.
Assay [8] addresses NADPH oxidase 2 (Homo sapiens) (UniProt P04839). In words: NOX2-dependent H2O2 signal modulators, primary screen, NOX inhibitor project, cell-based, HEK293-NOX2, PMA-stimulated, Amplex Red fluorescence (AID 1159). Note: test concentration not given here. To be noted: 45 min, higher = more signal, called active from +8 up or from −8 down.
For assay [9], the target named is NADPH oxidase 4 (Homo sapiens) (UniProt Q9NPH5). Nature of the assay: NOX4-dependent H2O2 signal modulators, primary screen, NOX inhibitor project, cell-based, HEK293-NOX4, tetracycline-induced, Amplex Red fluorescence (AID 1160). To be noted: 45 min, higher = more signal, called active from +8 up or from −8 down.
For assay [10], the target named is NADPH oxidase 5 (Homo sapiens) (UniProt Q96PH1). In words: NOX5-dependent H2O2 signal modulators, primary screen, NOX inhibitor project, cell-based, HEK293-NOX5, Amplex Red fluorescence (AID 1161). To be noted: HEK293-NOX5, ionomycin, 45 min, higher = more signal.
Assay [11] in a line: A549 cell viability effects, profiling panel, calcein-AM fluorescence, 48 h, basal (AID 1162). Note: test concentration not given here. Conditions: higher = more signal.
Assay [12] can be described thus: adipocyte viability effects, profiling panel, cell-based, 3T3-L1 adipocytes, calcein-AM fluorescence, 48 h, basal (AID 1163). Note: test concentration not given here. Conditions: 3T3-L1 adipocytes viability, higher = more signal.
Assay [13] in a line: HepG2 cell viability effects, profiling panel, calcein-AM fluorescence, 48 h, basal (AID 1164). Note: test concentration not given here. Conditions: higher = more signal.
The nature of assay [14]: MM1S cell viability effects, profiling panel, calcein-AM fluorescence, 48 h, basal (AID 1165).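 Note: viability of MM1S multiple myeloma cells under basal unstimulated conditions; test concentration not given here.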 Conditions: higher = more signal.
A short description of assay [15]: basal RPMI8226 viability, no added stimulus, profiling panel, cell-based, calcein-AM fluorescence, 48 h, PK04 Diversity Set (AID 1166).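 Note: cells grown under basal conditions without added stimulus; test concentration not given here.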 To be noted: RPMI8226 myeloma viability, higher = more signal.
Assay [16] can be described thus: basal HepG2 mitochondrial membrane potential changes, profiling panel, cell-based, JC-1 fluorescence, 24 h, 100 nL compound (AID 1167). Note: test concentration not given here. Conditions: higher = more signal.
The nature of assay [17]: basal 3T3-L1 adipocyte mitochondrial potential changes, profiling panel, cell-based, JC-1 fluorescence, 3T3-L1 adipocytes, 24 h, 100 nL compound (AID 1168). Note: test concentration not given here. To be noted: JC-1 mitochondrial fluorescence, higher = more signal, called active from +8 up or from −8 down.
Assay [18] is described as follows: basal RPMI8226 mitochondrial membrane potential changes, profiling panel, cell-based, JC-1 fluorescence, 24 h, 100 nL compound (AID 1169). Note: test concentration not given here. Conditions: RPMI8226 myeloma, JC-1 mitochondrial potential fluorescence, higher = more signal.
Assay [19] is described as follows: basal MM1S mitochondrial membrane potential changes, profiling panel, cell-based, JC-1 fluorescence, 24 h, 100 nL compound (AID 1170). Note: test concentration not given here. To be noted: higher = more signal.
Assay [20] in a line: A549 lung cancer cell viability effects, profiling panel, resazurin fluorescence, 24 h, PK04 Diversity Set (AID 1171). Note: test concentration not given here. To be noted: higher = more signal, called active from +8 up or from −8 down.

Sequence of NADPH oxidase 4 (Homo sapiens) (Q9NPH5 whole entry, looked up): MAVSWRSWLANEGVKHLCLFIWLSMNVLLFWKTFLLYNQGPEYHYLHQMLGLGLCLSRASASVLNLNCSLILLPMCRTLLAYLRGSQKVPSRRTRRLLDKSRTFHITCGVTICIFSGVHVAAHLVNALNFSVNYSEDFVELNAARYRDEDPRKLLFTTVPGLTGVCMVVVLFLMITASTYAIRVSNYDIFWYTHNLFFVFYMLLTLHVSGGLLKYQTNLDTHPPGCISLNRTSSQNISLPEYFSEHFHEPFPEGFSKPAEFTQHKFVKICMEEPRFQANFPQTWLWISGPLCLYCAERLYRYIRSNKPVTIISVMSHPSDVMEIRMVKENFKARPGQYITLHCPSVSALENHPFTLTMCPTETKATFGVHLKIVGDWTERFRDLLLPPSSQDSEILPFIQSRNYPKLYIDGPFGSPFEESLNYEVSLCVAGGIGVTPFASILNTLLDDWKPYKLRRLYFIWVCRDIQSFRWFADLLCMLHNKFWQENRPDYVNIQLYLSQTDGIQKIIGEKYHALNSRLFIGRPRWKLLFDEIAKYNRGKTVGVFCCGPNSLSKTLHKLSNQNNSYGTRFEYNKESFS
Sequence of NADPH oxidase 2 (Homo sapiens) (P04839 whole entry, looked up): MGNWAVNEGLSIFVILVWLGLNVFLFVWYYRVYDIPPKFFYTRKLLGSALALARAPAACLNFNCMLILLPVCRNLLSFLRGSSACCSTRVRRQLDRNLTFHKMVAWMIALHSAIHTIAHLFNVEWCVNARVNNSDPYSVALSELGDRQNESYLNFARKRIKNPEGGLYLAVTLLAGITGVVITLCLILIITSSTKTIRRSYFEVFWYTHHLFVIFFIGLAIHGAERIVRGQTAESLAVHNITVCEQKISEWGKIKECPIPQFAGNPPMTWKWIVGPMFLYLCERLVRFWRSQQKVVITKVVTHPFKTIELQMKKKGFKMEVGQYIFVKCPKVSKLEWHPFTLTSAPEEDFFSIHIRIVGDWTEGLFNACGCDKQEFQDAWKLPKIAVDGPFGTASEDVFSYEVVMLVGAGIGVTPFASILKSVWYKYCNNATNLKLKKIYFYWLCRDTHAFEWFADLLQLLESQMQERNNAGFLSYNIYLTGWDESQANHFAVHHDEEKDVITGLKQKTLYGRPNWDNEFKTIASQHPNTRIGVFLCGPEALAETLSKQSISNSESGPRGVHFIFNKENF
Sequence of NADPH oxidase 5 (Homo sapiens) (Q96PH1 whole entry, looked up): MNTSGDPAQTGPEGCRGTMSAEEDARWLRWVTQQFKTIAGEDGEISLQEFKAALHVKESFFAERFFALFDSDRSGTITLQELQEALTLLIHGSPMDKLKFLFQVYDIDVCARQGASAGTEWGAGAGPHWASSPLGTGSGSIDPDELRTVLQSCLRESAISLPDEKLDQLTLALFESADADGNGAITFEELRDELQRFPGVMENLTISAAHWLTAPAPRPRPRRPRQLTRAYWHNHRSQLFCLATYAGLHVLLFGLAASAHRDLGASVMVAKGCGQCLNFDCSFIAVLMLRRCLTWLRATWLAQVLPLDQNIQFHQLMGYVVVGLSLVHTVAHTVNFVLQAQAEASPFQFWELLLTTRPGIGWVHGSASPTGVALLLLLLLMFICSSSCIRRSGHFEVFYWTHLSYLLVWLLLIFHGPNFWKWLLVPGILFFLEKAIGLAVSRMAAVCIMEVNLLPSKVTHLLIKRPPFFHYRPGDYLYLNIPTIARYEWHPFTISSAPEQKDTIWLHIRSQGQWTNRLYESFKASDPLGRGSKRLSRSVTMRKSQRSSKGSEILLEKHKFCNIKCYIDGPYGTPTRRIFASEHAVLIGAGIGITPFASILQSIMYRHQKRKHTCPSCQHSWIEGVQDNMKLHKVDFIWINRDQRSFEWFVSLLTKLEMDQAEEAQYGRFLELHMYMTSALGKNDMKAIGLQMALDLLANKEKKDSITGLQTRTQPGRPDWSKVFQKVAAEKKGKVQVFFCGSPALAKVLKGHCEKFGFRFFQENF

On to `CCCN1C(=O)[C@@]2(c3ccc([N+](=O)[O-])cc3)CC(=O)N(CC34CC5CC(CC(C5)C3)C4)[C@@H]2c2ccc(CO)cc21`, for which the z-score in [1] is -0.803 (inactive); in assay [3], 0.336 (inactive); in assay [4], 0.0149 (inactive); in [5], 0.519 (inactive); in [6] it was -0.312 (inactive); in assay [7], -0.574. The z-score in assay [8] was 0.658 (inactive); in assay [9], 0.148 (inactive); in assay [10], 0.631; in assay [11] it was 0.129; in [12] it was -0.4; in assay [13], -0.301. The z-score in [14] is -0.194; in assay [15] it was 0.448; in [16], -0.885; in [17], -0.656 (inactive); in assay [18] it was 0.282; in [19] it was -0.315. In addition, the z-score in assay [20] was 0.0382 (inactive). The composite z-score in assay [2] worked out at 0.334.
As to `Cc1ccc(S[C@]2(C(=O)NC(C)C)CC(=O)N(C3CCCCC3)[C@@H]2c2ccc(CO)cc2I)cc1`, the z-score in assay [1] is 0.497 (inactive); in assay [3] it was 6.28 (inactive); in assay [4], 1.47 (inactive); in [5], 1.18 (inactive); in assay [6], 0.916 (inactive); in assay [7], -0.052. The z-score is 0.877 (inactive) in [8]; 0.292 (inactive) in [9]; 1.89 in assay [10]; -0.0909 in [11]; 0.0617 in [12]; -0.938 in [13]. The z-score is -2.07 in assay [14]; -2.68 in [15]; 1.06 in [16]; -0.0605 (inactive) in assay [17]; -0.351 in assay [18]; -1.12 in assay [19]. In addition, the z-score in assay [20] is 0.81 (inactive). Also, the composite z-score in assay [2] is -0.0564.
Regarding `Cc1ccc(S[C@]2(C(=O)NCc3ccccc3)CC(=O)N(Cc3ccccc3C(F)(F)F)[C@@H]2c2ccc(CO)cc2)cc1`, the z-score in assay [1] was 0.995 (inactive); in assay [3], 0.485 (inactive); in assay [4], -0.797 (inactive); in assay [5] it was -1.37 (inactive); in assay [6], -0.802 (inactive); in assay [7], 1.24. Moreover, the z-score in assay [8] is -1.69 (inactive); in assay [9], 0.0366 (inactive); in assay [10], -0.3; in [11] it was 0.653; in assay [12], 0.269; in assay [13], 1.73. In addition, the z-score in assay [14] is 0.0811; in [15] it was 1.36; in [16] it was 0.779; in assay [17], 0.311 (inactive); in [18], -0.0337; in assay [19], -0.216. Further, in assay [20], the z-score is -1.35 (inactive). The compound also gave a composite z-score in assay [2] of -0.012.
Regarding `CC(C)(C)OC(=O)CC[C@]1(C(=O)NCC(O)CO)N=C(c2ccc(OCCCO)cc2)O[C@H]1c1ccccc1N=[N+]=[N-]` (stereo not given in full), the z-score was 0.618 (inactive) in assay [1]; 29.9 (active) in assay [3]; 27.1 (active) in assay [4]; 1.38 (inactive) in assay [5]; 6.1 (inactive) in assay [6]; -0.465 in assay [7]. Also, the z-score is -3.04 (inactive) in assay [8]; 1.04 (inactive) in assay [9]; -1.68 in assay [10]; 0.0239 in [11]; 0.809 in assay [12]; 0.324 in assay [13]. Besides, the z-score in assay [14] was -0.312; in assay [15], -0.198; in assay [16] it was 0.0858; in [17] it was 2.2 (inactive); in [18], -0.832; in assay [19], -0.591. The z-score in [20] was 0.35 (inactive). In addition, in [2], the composite z-score worked out at 0.215.
With `COc1ccc([Si](C)(C)[C@H]2[C@H](CC(=O)N3CCC[C@H]3CO)O[C@@]3(C(=O)N(Cc4ccc(N5CCCCC5=O)cc4)c4ccccc43)[C@@H]2C)cc1`, the z-score in assay [1] was 1.5 (inactive); in assay [3], 7.73 (inactive); in assay [4], 1.66 (inactive); in assay [5], 2.12 (inactive); in assay [6], 1.02 (inactive); in [7] it was 0.287. Further, the z-score in assay [8] was 1.52 (inactive); in [9], 1.03 (inactive); in assay [10], 2.69; in assay [11], -0.288; in assay [12], 0.954; in [13], -0.531. The z-score is -1.74 in assay [14]; -3.5 in assay [15]; 3.5 in [16]; -0.774 (inactive) in assay [17]; -1.02 in assay [18]; -0.184 in [19]. The z-score in assay [20] is -0.421 (inactive). The composite z-score in [2] was 0.44.
As for `CC(C)NC(=O)[C@@H]1c2ccccc2C(=O)N(Cc2ccc(OC(F)(F)F)cc2)[C@H]1c1ccc(CO)cc1`, the z-score was -0.376 (inactive) in [1]; 2.18 (inactive) in [3]; -0.0655 (inactive) in [4]; 2.65 (inactive) in assay [5]; 0.179 (inactive) in assay [6]; -0.065 in assay [7]. Also, the z-score in assay [8] is 0.412 (inactive); in assay [9], -0.27 (inactive); in [10], 1.87; in assay [11], 0.531; in assay [12], 1.34; in [13], -0.315. The z-score in assay [14] is 1.09; in [15], -1.85; in [16], 2.18; in assay [17], -1.32 (inactive); in assay [18] it was 0.24; in [19], -0.498. Moreover, the z-score in [20] was 0.0746 (inactive). Moreover, the composite z-score in assay [2] is 1.24.
For the compound `CC(C)N1C(=O)c2ccccc2[C@](C)(C(=O)NCC(F)(F)F)[C@@H]1c1ccc(CO)cc1`, the z-score in assay [1] is 0.481 (inactive); in assay [3] it was 0.834 (inactive); in [4] it was -0.0162 (inactive); in [5], -0.377 (inactive); in assay [6] it was -0.16 (inactive); in assay [7] it was 0.0308. Besides, the z-score in assay [8] is 0.91 (inactive); in assay [9], 0.89 (inactive); in assay [10], 0.783; in assay [11] it was 0.508; in [12], 1.33; in assay [13], 1.01. Moreover, the z-score in assay [14] was 0.0226; in assay [15] it was 0.177; in assay [16] it was 0.686; in [17], -0.0819 (inactive); in [18], 0.261; in [19], 1.38. In addition, the z-score in [20] was 0.87 (inactive). In assay [2], the composite z-score is 0.402.
`CN(C)C(=O)[C@]1(Cc2ccccc2)N=C(c2ccc(OCCCO)cc2)O[C@@H]1c1ccccc1CN=[N+]=[N-]`: the z-score in assay [1] is 0.631 (inactive); in [3], 27.3 (active); in assay [4], 17.5 (active); in [5], 1.11 (inactive); in assay [6], 2.14 (inactive); in assay [7], 0.0358. Further, the z-score in assay [8] is -3.22 (inactive); in [9] it was -0.846 (inactive); in assay [10] it was -1.24; in assay [11], 0.233; in assay [12], 0.412; in [13], -0.0312. Moreover, the z-score in assay [14] is -0.726; in [15], -1.65; in assay [16], 0.501; in assay [17] it was 0.0148 (inactive); in [18], -1.23; in assay [19] it was -0.507. The z-score in assay [20] was 0.553 (inactive). The composite z-score in [2] amounted to 0.313.
As to `C=CCC(OC(C)=O)[C@@H]1[C@@H](N(Cc2cccc3ccccc23)C(=O)Cc2ccc(OC)cc2)c2cc(OCCCO)ccc2N1C(=O)c1ccc2ccccc2c1` (stereo not given in full), the z-score in [1] was 0.808 (inactive); in assay [3], 0.79 (inactive); in assay [4], -0.443 (inactive); in assay [5], -0.214 (inactive); in [6], -0.691 (inactive); in [7], 1.2. The z-score in assay [8] is -2.11 (inactive); in assay [9], -1.24 (inactive); in [10], -0.827; in [11], 1.19; in assay [12], 2.02; in [13], 0.692. The z-score in [14] was 0.357; in assay [15], 1.19; in [16] it was 2.55; in assay [17], 0.443 (inactive); in assay [18], 0.066; in assay [19] it was 0.433. The z-score in assay [20] was 0.445 (inactive). For the same compound, the composite z-score in assay [2] worked out at 0.147.

The values are drawn from PubChem BioAssay.
